Screens from PubChem.
The sample as a whole holds a higher share of hits than the screen did.
Pf Dd2 growth: blocks in vitro growth of P. falciparum Dd2; Potency, µM (top dose mostly 28.9 µM), without a hit: top-dose activity, negative = inhibition, hits mostly inhibitors; P. falciparum Dd2 growth, SYBR Green, 72 h; actives 4.3% (n = 120,000); AID 1347417; active = well fitted inhibition curve with a large enough effect;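 also: plate controls were DMSO vehicle for no effect and reference drug for full effect; nearly all actives have a fitted effect of over 65% in size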
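Readout: SYBR Green fluorescence, 485 nm excitation, 535 nm emission, after ~16 h lysis at 37C. Before that, Dd2-infected red cells (2.5% hematocrit) grew 72 h with compound, 29 uM top final concentration.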
An asterisk follows results filed as active; i = inactive; ! = repeats disagree; [ ] = dose if it differs, or a comment. Potency is read from the fitted curve at half-maximal effect.

SMILES	Pf Dd2 growth
O=C(CN1C(=O)CCSc2ccccc21)Nc1ccccc1F	4%
COc1ccccc1C(=O)Nc1nc2n(n1)C(c1ccc(F)cc1)C=C(c1ccc(Cl)cc1)N2 (stereo not drawn)	4.5µM*
O=C1CC2CCCC(C1)N2[S+](=O)([O-])c1ccccc1	3%[44.1 µM]
C=CCNC(=O)C[C@@H]1CCN(C(=O)CCCCC)C[C@@H]1CC	-29%[44.1 µM]
Cc1ncc(CN2CCC(C(=O)Nc3cccc(-c4cc5ccccc5[nH]4)c3)CC2)cn1	8.9µM*
Cc1nn(-c2ccc(C(C)C)cc2)c(C)c1[C@@H]1C=C[C@@H](NC(=S)NC2CCCCC2)C1	-9%
CN(C1CCCCC1)S(=O)(=O)c1ccc2c(c1)c(=O)c(C(=O)N1CCN(c3ccc(F)cc3)CC1)cn2C	60%
CC1Oc2ccc(NC(=O)C3CCCC3)cc2CN(Cc2ccc(F)cc2)C1=O (stereo not drawn)	i
O=C(CSc1nc2ccccc2n1Cc1ccccc1)NCc1ccccc1	-26%
CC(C)Nc1nc2c(-c3cccc(Br)c3)nnn2c2ccccc12	i
C[S+](=O)([O-])c1ccc(-c2nc(C(=O)N3CCN(c4ncccn4)CC3)n3ccncc23)cc1	11µM*
CN1CCC(N2CC[C@H](c3nc4ccccc4[nH]3)C2)CC1	23%[44.1 µM]
COCC1CN(C(C)=O)CC12CCN(Cc1cccc(OC)n1)CC2 (stereo not drawn)	-8%
CCCCCCOc1ccc(C2C(=O)N(C3CCCCC3)CC(=O)N2CCCC)cc1 (stereo not drawn)	8.9µM*
COc1ccc(C(=O)N2CCC3(CC2)CCC(O)(CN(C)C)CC3)cc1	-20%
O=C1NCCCCCN(C(=O)Cc2cccc(F)c2)[C@@H]2CCCC[C@H]12	i
COc1ccc(CNC(=O)c2cc3cn(C4CC4)cc3s2)cc1OC	i
CCc1nc(-c2c3n(c(=O)n(CC(=O)Nc4ccccc4Cl)c2=O)CCCC3)no1	-15%
Cc1nn(-c2ccc(C(C)C)cc2)c(C)c1[C@@H]1C=C[C@@H](NCc2cccc(C#N)c2)C1	4.5µM*
NC(=O)c1nc(Nc2ccccc2)sc1NC(=O)c1c(F)cccc1F	53%
O=C(Cn1ncc2c3ccccc3n(Cc3ccc(F)cc3)c2c1=O)NCCCN1CCCCC1	5µM*
O=C1CS(=O)(=O)C2(C(=O)N(Cc3ccccc3Cl)c3ccccc32)N1c1ccc(F)cc1 (stereo not drawn)	5.6µM*
CN1C(=O)COC[C@@H]1[C@H](O)c1ccc(NC(=O)C2CCCCC2)cc1	-13%[44.1 µM]
CCOc1ccc(CN2C(=O)c3ccccc3Sc3ccc(C(=O)O)cc32)cc1	93%
O=C(NCc1ccncc1)c1nc(-c2cccnc2)c2cnccn12	-1%
SMILES	Pf Dd2 growth
Cc1ccc(C(=O)N2C[C@@H](Oc3cccnc3)C[C@H]2C(=O)N2CCOCC2)cn1	1%
O=[N+]([O-])c1cccc(-c2ncc[nH]2)c1	-12%[76.6 µM]
COc1cccc(-c2nc(N3CCOCC3)cc3c2CN(Cc2ccccc2)C3=O)c1OC	11µM*
O=C(C[C@@H]1C[C@@H]2C=C[C@H]1C2)NCc1cccnc1-n1cnc2ccccc21	-17%
CCC1(O)CCC12CCN(C(=O)Cc1cccnc1)CC2 (stereo not drawn)	-10%
O=C1NCCCCCCN(Cc2ccncc2)[C@@H]2CN(C3CCC3)CC[C@H]12	13%
Cc1cn2nc(C(=O)NCc3ccc(Cl)cc3)cc2c(=O)[nH]1	4%
COc1ccc(Cn2c(C(=O)O)c(CNCCc3cc(OC)ccc3OC)c3ccc(C)cc32)cc1	8.9µM*
COC[C@H]1CCCN1C(=O)C[C@@H]1O[C@H](CNC(=O)c2ccc(C)cc2)[C@@H](O)[C@H]1O	-25%[44.1 µM]
CCOC(=O)N1CCc2c(sc3c2c(=O)n(Cc2ccccc2)c(=O)n3CC(=O)Nc2cccc(CC)c2)C1	7.1µM*
O=C1CCC2(CCNCC2)CCN1	18%
COc1cc2c(cc1OC)C(C[C@H]1CN(C(=O)Cc3cccs3)CC[C@H]1CC(=O)O)=NCC2	-12%
COc1ccc(/C=C/C(=O)Nc2sc3c(c2C(N)=O)CCCC3)cc1	5%
COc1cccc(C(=O)N2CC(=O)N(c3ccc(C)cc3)CC2C)c1OC (stereo not drawn)	-13%
COc1ccc(OC2CN(C(=O)c3ccc(OC)cc3)C2)cc1	-2%
O=C(Nc1ccc(Cl)cc1F)c1cc(S(=O)(=O)NC2CCCCCC2)ccc1F	i
Cc1noc([C@@H]2CN(S(=O)(=O)c3ccc4c(c3)OCCO4)C[C@H]2C(N)=O)n1	-9%
O=C(C1CC1)N1CC(Oc2ccc(-c3noc(C4CCOCC4)n3)cc2)C1	i
COc1ccc(CN2CCCC3(CC(Cc4ccccc4)=NO3)C2)cc1 (stereo not drawn)	-6%
